Measurements as given in the supplement of paper PMC10849652.
Of roughly 7,900 targets only a part is listed; those with a hit were picked by preference. About 0.6% of all pairs of compound and target were hits.

Molecular target: AAK1 (UniProt A0A096LP25)
Assay: log2 fold change, soluble protein after heating vs DMSO (PISA); higher = thermal stabilisation; K562 cells, 10 uM, 30 min; active = over 0.2 and 3.5 SD of the protein, either way, in both replicates (recomputed)
In short: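 K562 cells at 2×10^6 cells/mL were treated for 30 min with 10 μM compound, and aliquots were heated for 3 min over 48°C-58°C before pooling. Extraction used PBS with 0.5% NP-40 at 4°C, and soluble protein was the supernatant after 21,000xg for 90 min, measured by TMTpro 16plex LC-MS/MS with channel sums equalised. Thermal stability values, relative to control samples and from duplicates, are log2 fold changes.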

log2 fold change, inactive:
CCn1c(C(=O)N(C2CC2)C2CC2)cc2c3c(ncn3C)c(Nc3cc(C)n(C)n3)nc21 -0.041
Cc1ccc(NC(=O)c2ccc(CN3CC[C@H](N(C)C)C3)c(C(F)(F)F)c2)cc1Nc1nccc(-c2cncnc2)n1 [bafetinib] -0.058
CCCCN(Cc1ccc(C(=O)NO)cc1)C(=O)Nc1ccccc1 [Nexturastat A] 0.068
Cc1cccc(-c2[nH]c(C(C)(C)C)nc2-c2ccc3nccnc3c2)n1 0
C#Cc1cccc(Nc2ncnc3cc(OCCOC)c(OCCOC)cc23)c1 [erlotinib] 0.043
CC[C@H](C)n1cc(C)c2c(C(=O)NCc3c(C)cc(C)[nH]c3=O)cc(-c3ccc(N4CCNCC4)nc3)cc21 -0.005
C[C@@H]1COCCN1c1cc(C2(S(C)(=O)=O)CC2)nc(-c2cccc3[nH]ccc23)n1 0.012
CC1=C(C(=O)Nc2cc3cn[nH]c3cc2F)C(c2ccc(C(F)(F)F)cc2)CC(=O)N1 (stereo not given) -0.113
O=C(CCCCCCC(=O)Nc1ccccc1)NO [vorinostat] -0.007
Oc1cc(-c2nc(-c3ccccc3)[nH]c2-c2ccncc2)ccc1Cl 0.017
NCC(=O)Nc1ccc(-n2nc(C(F)(F)F)cc2-c2ccc3c(ccc4ccccc43)c2)cc1 -0.085
CC[C@@H]1C(=O)N(C)c2cnc(Nc3ccc(C(=O)NC4CCN(C)CC4)cc3OC)nc2N1C1CCCC1 -0.086
NC(=O)c1cnc(N[C@@H]2CCCC[C@@H]2N)nc1Nc1cccc(-n2nccn2)c1 0.048
Fc1ccc(Cl)cc1-c1nc(Nc2ccncc2)c2nccnc2n1 -0.027
CS(=O)(=O)c1ccc(-c2cnc(N)c(C(=O)Nc3ccccc3)n2)cc1 0.138
CN(C)CC(=O)Nc1ccc2[nH]c(=O)c3ccccc3c2c1 0.037
COc1ccc(Cn2ccc3ccc(C(=O)NO)cc32)cc1 -0.089
C[C@@H](Oc1cc(-c2cnn(C3CCNCC3)c2)cnc1N)c1c(Cl)ccc(F)c1Cl [crizotinib] 0.124
CC[C@H](C)[C@H](NC(=O)[C@H]([C@@H](C)CC)N(C)C(C)=O)C(=O)N[C@H](C(=O)N[C@@H](CC(C)C)C(=O)[C@@]1(C)CO1)[C@@H](C)O [epoxomicin] -0.098
Nc1ccccc1NC(=O)c1ccc(CNC(=O)OCc2cccnc2)cc1 [entinostat] -0.061
CCN(CC)Cc1ccc2cc(COC(=O)Nc3ccc(C(=O)NO)cc3)ccc2c1 [givinostat] 0.056
CC(C)N(C[C@H]1O[C@@H](n2cnc3c(N)ncnc32)[C@H](O)[C@@H]1O)[C@H]1C[C@@H](CCc2nc3cc(C(C)(C)C)ccc3[nH]2)C1 [pinometostat] -0.033
CN1CCN(c2nc(C3=C(c4c[nH]c5ccccc45)C(=O)NC3=O)c3ccccc3n2)CC1 [sotrastaurin] -0.005
Cn1cc(-c2ccc3c(c2)CCN3C(=O)Cc2cccc(C(F)(F)F)c2)c2c(N)ncnc21 -0.05
NC1(Cc2ccc(Cl)cc2)CCN(c2ncnc3[nH]ccc23)CC1 0
